According to PubChem BioAssay AID1053 (University of Pittsburgh Molecular Library Screening Center, 2008):
“And” between values parts separate entries of the source, which are not always exact repeats. Identical values can stand only once. A number with no mark means an inactive call. How the calls were made is not given here.

target: Serine/threonine-protein kinase PLK1 (Homo sapiens) (UniProt P53350); experiment: Plk1 polo box domain binding inhibitors, SAR follow-up, biochemical, fluorescence polarization, purchased analogs (AID 1053); conditions: Plk1 PBD fluorescence polarization peptide binding; at 20 µM; active compounds read high
Sequence (P53350 whole entry, looked up, the tested form may be a part): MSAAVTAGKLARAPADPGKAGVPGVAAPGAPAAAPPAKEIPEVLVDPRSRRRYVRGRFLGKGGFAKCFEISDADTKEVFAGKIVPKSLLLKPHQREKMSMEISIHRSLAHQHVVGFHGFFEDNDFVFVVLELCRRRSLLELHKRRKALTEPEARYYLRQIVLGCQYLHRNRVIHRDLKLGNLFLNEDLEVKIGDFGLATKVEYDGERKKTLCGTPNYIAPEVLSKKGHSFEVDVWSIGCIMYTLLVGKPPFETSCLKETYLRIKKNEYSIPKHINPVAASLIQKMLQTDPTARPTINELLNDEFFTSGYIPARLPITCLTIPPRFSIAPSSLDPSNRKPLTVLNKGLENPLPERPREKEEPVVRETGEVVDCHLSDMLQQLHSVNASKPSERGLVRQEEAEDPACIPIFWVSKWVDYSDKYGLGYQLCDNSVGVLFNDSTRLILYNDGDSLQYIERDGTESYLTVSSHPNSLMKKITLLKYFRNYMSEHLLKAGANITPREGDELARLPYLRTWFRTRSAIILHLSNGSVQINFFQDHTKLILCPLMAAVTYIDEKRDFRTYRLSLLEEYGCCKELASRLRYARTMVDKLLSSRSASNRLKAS

SMILES | inhibition
CCOC(=O)c1ccc(N=Cc2c(O)n(Cc3ccc4c(c3)OCO4)c(=O)[nH]c2=O)cc1 | -19.4%
CCOC(=O)c1ccc(N=Cc2c(O)n(-c3cccc(OC)c3)c(=O)[nH]c2=O)cc1 | -40.6%
CCOC(=O)c1ccc(NC(=O)C2OCCc3ccccc32)cc1 (stereo unspecified) | -101%
CC(=O)N(/N=C1\Sc2ccccc2C1=O)c1cccc(C)c1 | 20.1%
Cn1nc(-c2ccc(F)cc2)nc2c(=O)n(C)c(=O)nc1-2 | 3.86%
CC(=O)N(/N=C1\Sc2ccccc2C1=O)c1ccccc1 | 24.7%
CCOC(=O)c1ccc(NC(=O)C2C3C=CC(C3)C2C(=O)O)cc1 (stereo unspecified) | -31.4%
CCCOC(=O)c1ccc(NC(=O)c2ccc(C)c(I)c2)cc1 | -23.6%
CCCCCC(=O)N(CN1C(=O)c2ccccc2C1=O)c1ccc(OCc2ccccc2)cc1 | -7.17%
CC(=O)N(/N=C1\Sc2ccccc2C1=O)c1cccc(Br)c1 | 20.2%
CCOC(=O)c1ccc(NC(=O)c2c(C)cc(=O)oc2C)cc1 | -118%
CCCCOC(=O)c1ccc(NC(=O)c2cc(OCC)c(OCC)c(OCC)c2)cc1 | -30.5%
COc1ccccc1N(/C=C1\Sc2ccccc2C1=O)C(C)=O | -288% and -274%
COc1ccc(N(CN2C(=O)c3cc(Cl)c(Cl)cc3C2=O)C(C)=O)cc1 | -52.7%
COC(=O)c1ccc(N(/N=C2\Sc3ccccc3C2=O)C(C)=O)cc1 | -20.9%
COc1ccccc1N(CN1C(=O)c2ccc([N+](=O)[O-])cc2C1=O)C(C)=O | -55.2%
CC(=O)N(CN1C(=O)c2ccccc2C1=O)c1ccc(C)cc1 | -31.4%
COc1cc(C=C2C(=O)NC(=O)NC2=O)ccc1OCc1ccc(Cl)cc1Cl | -58.1%

SMILES | inhibition
CCn1nc(-c2cccc(Cl)c2)nc2c(=O)n(C)c(=O)nc1-2 | -5.43% and -17.8%
CC(=O)N(CN1C(=O)c2ccccc2C1=O)c1ccc(I)cc1 | -50.3% and -70.1%
CC(=O)Oc1ccccc1N(/C=C1\Sc2ccccc2C1=O)C(C)=O | -254% and -278%
CCOC(=O)c1ccc(NC(=O)c2cc3ccccc3c(=O)o2)cc1 | -35.6%
CC(=O)c1ccc(N(CN2C(=O)c3ccc([N+](=O)[O-])cc3C2=O)C(C)=O)cc1 | -32.8%
CC(=O)N(CN1C(=O)c2cc(Cl)c(Cl)cc2C1=O)c1ccc(C)c(Cl)c1 | -45.5%
CCn1nc(-c2ccc(OC)cc2)nc2c(=O)n(C)c(=O)nc1-2 | 28%
COC(=O)c1ccc(NC(=O)c2cc(-c3ccc(C)o3)nc3ccccc23)cc1 | 25.4%
CCOC(=O)c1ccc(N=Cc2c(O)n(-c3ccc(OCC)cc3)c(=O)[nH]c2=O)cc1 | -112%
COc1ccc(C(=O)COC(=O)c2ccc(NC(=O)c3ccccc3)cc2)cc1 | 40.3%
CCOC(=O)c1ccc(NC(=O)C2CCC(C(C)(C)C)CC2)cc1 (stereo unspecified) | 8.43%
Cc1cc(-n2c(C)cc(C=C3C(=O)NC(=O)NC3=O)c2C)ccc1I | -48.2%
CCOC(=O)c1ccc(NC(=O)C2COc3ccccc3O2)cc1 (stereo unspecified) | -40.6%
O=C(COC(=O)c1ccc(NC(=O)c2ccc(Cl)cc2)cc1)c1ccccc1 | 41.3%
O=c1[nH]c2c(c(O)c1-c1ccccc1)c(=O)n(-c1ccccc1)c(=O)n2-c1ccccc1 | -40.4%
COc1cc(C=C2C(=O)NC(=O)NC2=O)ccc1OCc1c(C)no[n+]1[O-] | -67.5%
CCOC(=O)c1ccc(N=Cc2c(O)n(C)c(=O)n(C)c2=O)cc1 | -54.3%
CCn1nc(-c2ccccc2C)nc2c(=O)n(C)c(=O)nc1-2 | 2.2% and 21.7%
